Assay results as given in the supplement of paper PMC10849652.
Of roughly 7,900 targets only a part is listed; those with a hit were picked by preference. About 0.6% of all pairs of compound and target were hits.

Compound: c1cn2cc(-c3ccc4cn[nH]c4c3)nc(Nc3ccc(N4CCOCC4)cc3)c2n1 [entospletinib]
Assay: log2 fold change, soluble protein after heating vs DMSO (PISA); higher = thermal stabilisation; K562 cells, 10 uM, 30 min; active = over 0.2 and 3.5 SD of the protein, either way, in both replicates (recomputed)
In short: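 Values are thermal stability changes relative to control samples and are taken from duplicates. They are stated as log2 fold changes. Before quantification by TMTpro 16plex LC-MS/MS with equalised channel sums, K562 cells at 2×10^6 cells/mL were treated with 10 μM compound for 30 min, heated in aliquots for 3 min across 48°C-58°C, pooled, extracted in PBS with 0.5% NP-40 at 4°C, and centrifuged at 21,000xg for 90 min to give the soluble supernatant.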

Chain of UniProt O60271 (O60271 whole entry, looked up): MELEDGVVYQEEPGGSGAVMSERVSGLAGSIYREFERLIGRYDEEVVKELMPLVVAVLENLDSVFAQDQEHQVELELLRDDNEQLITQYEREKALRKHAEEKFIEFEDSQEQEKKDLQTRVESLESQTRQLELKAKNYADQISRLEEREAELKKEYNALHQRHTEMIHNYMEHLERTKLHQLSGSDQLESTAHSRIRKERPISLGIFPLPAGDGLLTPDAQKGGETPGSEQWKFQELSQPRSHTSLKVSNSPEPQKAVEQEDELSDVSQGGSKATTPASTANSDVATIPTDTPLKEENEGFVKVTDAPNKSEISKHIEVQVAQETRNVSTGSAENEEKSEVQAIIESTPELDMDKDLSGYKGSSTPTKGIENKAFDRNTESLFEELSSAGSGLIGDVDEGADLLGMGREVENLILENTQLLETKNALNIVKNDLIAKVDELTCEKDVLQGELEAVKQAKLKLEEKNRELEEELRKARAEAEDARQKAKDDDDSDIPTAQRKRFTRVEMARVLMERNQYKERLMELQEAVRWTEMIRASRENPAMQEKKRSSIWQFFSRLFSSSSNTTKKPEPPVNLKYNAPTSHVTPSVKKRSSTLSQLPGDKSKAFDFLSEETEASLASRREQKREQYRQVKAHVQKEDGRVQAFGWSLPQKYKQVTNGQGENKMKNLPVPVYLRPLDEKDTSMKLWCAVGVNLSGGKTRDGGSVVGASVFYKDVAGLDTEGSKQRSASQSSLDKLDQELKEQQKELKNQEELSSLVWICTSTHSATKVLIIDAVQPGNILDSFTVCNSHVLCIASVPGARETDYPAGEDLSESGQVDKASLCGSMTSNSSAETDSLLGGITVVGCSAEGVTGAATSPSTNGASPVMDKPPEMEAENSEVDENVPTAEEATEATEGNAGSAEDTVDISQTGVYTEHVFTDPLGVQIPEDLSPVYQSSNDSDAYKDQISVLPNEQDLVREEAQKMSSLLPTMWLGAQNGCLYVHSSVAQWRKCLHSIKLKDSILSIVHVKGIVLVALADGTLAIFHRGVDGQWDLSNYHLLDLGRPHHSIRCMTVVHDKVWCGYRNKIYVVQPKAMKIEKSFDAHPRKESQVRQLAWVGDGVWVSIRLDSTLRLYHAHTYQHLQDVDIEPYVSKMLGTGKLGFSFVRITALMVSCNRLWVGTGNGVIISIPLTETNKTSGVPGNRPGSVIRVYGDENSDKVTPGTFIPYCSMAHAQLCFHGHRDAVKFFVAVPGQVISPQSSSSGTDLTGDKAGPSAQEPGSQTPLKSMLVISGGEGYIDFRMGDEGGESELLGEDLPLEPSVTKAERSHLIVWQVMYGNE
Chain of UniProt Q08170 (Q08170 whole entry, looked up): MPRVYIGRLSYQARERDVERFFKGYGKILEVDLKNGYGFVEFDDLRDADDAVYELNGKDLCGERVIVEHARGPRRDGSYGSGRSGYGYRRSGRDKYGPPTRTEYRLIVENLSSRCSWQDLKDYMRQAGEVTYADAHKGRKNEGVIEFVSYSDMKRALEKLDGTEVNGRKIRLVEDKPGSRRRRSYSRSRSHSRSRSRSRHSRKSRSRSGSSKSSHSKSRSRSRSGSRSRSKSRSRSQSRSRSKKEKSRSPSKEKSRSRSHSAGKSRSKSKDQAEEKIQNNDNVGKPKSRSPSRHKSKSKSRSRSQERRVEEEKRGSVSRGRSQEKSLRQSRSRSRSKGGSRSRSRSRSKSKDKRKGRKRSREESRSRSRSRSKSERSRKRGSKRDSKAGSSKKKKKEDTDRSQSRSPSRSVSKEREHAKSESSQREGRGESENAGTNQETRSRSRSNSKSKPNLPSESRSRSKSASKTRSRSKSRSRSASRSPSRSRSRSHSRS
Chain of UniProt P51687 (P51687 whole entry, looked up): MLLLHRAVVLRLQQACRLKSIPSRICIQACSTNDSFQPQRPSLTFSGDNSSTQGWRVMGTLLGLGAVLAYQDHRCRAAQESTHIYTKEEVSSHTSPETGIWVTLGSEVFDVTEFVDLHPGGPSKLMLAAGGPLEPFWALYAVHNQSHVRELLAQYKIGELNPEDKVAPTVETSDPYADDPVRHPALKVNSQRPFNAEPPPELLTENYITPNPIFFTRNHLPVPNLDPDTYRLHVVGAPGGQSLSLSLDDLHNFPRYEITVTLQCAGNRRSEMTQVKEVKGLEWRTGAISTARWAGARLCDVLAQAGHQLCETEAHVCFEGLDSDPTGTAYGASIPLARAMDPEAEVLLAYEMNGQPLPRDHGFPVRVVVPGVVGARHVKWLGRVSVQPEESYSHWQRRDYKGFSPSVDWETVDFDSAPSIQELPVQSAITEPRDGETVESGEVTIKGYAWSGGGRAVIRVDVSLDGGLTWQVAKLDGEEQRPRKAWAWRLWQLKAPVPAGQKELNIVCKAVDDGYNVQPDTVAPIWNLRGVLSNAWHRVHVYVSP
Chain of UniProt Q00059 (Q00059 whole entry, looked up): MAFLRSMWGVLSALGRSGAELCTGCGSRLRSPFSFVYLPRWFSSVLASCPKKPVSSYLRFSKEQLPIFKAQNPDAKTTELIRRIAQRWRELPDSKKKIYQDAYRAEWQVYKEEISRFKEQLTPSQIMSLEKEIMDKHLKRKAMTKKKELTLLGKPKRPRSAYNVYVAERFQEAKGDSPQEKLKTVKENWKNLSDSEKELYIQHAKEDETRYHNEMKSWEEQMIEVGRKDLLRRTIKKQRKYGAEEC
Chain of UniProt Q13428 (Q13428 whole entry, looked up): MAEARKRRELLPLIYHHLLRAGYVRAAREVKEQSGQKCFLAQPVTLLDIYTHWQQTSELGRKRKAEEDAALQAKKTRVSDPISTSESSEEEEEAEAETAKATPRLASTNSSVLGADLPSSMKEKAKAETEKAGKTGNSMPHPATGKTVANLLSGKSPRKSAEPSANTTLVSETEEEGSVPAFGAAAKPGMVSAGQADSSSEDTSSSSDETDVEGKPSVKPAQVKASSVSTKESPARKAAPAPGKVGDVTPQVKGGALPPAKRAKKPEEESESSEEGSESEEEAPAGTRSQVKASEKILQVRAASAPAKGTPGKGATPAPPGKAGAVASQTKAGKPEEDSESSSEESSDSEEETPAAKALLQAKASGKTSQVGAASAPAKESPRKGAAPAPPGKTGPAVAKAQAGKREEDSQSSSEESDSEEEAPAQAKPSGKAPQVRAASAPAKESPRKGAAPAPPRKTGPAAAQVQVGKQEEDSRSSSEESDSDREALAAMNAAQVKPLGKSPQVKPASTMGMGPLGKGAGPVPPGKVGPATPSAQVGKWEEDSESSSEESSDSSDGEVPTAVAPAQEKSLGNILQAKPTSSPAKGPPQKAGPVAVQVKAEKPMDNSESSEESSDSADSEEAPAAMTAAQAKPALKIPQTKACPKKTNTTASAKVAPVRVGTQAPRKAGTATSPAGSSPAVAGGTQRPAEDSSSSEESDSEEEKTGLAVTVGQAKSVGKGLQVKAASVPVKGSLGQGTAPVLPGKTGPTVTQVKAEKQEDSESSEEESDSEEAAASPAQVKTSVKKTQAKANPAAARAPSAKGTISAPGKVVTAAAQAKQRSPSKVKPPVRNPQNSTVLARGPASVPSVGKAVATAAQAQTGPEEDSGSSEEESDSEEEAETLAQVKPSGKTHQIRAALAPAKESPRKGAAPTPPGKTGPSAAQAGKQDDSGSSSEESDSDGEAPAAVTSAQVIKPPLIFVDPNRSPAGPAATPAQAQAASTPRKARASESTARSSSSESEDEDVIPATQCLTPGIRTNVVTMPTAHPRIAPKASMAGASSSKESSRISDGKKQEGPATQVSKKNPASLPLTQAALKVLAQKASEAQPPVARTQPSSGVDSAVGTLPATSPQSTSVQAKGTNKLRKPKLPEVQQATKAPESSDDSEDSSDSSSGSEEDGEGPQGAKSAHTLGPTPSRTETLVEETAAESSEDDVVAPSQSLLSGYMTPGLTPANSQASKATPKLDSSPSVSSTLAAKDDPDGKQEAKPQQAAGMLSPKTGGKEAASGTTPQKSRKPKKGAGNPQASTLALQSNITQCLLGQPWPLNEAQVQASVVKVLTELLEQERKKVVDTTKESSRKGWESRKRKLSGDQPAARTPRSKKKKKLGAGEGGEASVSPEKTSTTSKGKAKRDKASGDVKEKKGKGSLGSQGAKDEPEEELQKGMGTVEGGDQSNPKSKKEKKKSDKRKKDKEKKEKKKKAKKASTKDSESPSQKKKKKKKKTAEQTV
Chain of UniProt P04183 (P04183 whole entry, looked up): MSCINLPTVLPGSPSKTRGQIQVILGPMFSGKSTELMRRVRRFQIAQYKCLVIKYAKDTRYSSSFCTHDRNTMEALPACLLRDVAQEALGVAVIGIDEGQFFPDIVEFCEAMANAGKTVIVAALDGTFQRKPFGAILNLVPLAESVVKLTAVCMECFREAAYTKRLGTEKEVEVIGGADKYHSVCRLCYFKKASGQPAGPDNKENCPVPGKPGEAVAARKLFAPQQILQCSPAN
Chain of UniProt Q969S0 (Q969S0 whole entry, looked up): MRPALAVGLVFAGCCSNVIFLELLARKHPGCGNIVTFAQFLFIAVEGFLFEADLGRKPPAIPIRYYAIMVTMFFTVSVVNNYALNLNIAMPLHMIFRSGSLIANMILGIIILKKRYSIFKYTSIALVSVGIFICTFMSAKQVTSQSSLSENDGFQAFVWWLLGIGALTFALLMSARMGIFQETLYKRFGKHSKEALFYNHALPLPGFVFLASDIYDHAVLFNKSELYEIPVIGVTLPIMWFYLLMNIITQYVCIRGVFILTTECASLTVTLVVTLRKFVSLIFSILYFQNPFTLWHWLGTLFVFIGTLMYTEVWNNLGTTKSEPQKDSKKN
Chain of UniProt Q01085 (Q01085 whole entry, looked up): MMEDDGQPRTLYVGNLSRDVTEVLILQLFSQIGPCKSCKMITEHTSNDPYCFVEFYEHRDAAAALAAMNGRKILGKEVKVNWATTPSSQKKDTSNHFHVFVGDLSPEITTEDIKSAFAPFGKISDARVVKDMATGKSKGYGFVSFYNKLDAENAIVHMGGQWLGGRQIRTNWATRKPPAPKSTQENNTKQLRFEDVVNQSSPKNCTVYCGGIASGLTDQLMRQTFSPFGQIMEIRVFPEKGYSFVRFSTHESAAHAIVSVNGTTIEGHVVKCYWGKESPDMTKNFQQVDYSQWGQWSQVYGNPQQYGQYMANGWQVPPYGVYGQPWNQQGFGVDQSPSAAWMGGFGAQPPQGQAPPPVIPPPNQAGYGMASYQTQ

log2 fold change, inactive:
STK25 (UniProt O00506) -0.104
SUPT16H (UniProt Q9Y5B9) -0.055
SPTBN4 (UniProt Q9H254) 0
SLC27A2 (UniProt O14975) 0.063
SUOX (UniProt P51687) 0.03
TANGO6 (UniProt Q9C0B7) -0.089
SRSF7 (UniProt Q16629) 0.197
SLC35B4 (UniProt Q969S0) 0.033
ST6GAL1 (UniProt P15907) 0.098
TCOF1 isoform 6 (UniProt Q13428) -0.006
SPPL2B (UniProt Q8TCT7) -0.056
SP1 (UniProt P08047) 0.068
SLC44A2 isoform 2 (UniProt Q8IWA5) -0.085
TFAM (UniProt Q00059) 0.08
TGFBRAP1 (UniProt Q8WUH2) 0.056
TBK1 (UniProt Q9UHD2) 0.108
TIAL1 isoform 2 (UniProt Q01085) 0.003
SLC6A6 (UniProt P31641) -0.067
SRRM2 (UniProt Q9UQ35) -0.048
TBC1D15 isoform 3 (UniProt Q8TC07) 0.007
SMAD9 (UniProt O15198) -0.026
SYNE2 isoform 2 (UniProt Q8WXH0) -0.069
SYK (UniProt P43405) 0.015
SPAG9 (UniProt O60271) 0.024
SMC5 (UniProt Q8IY18) 0.016
SPAG9 isoform 4 (UniProt O60271) 0.003
SMCHD1 (UniProt A6NHR9) 0.049
SPCS2 (UniProt Q15005) -0.145
TBC1D10B (UniProt Q4KMP7) 0
TK1 (UniProt P04183) -0.012
STIM1 (UniProt Q13586) 0.003
SRSF4 (UniProt Q08170) 0.134
SNRNP27 (UniProt Q8WVK2) 0.025
SLC38A9 (UniProt Q8NBW4) 0.019
SSRP1 (UniProt Q08945) -0.027
